Percent Effect data for eight compounds are collected here from ChEMBL document CHEMBL3988442, “University of Dundee, Small-Polar-MMV Screening Library” (2021).

For some of these results: Results with a measured potency or affinity are listed apart.

Parameters in all cases: scale not given: direction of the effect not stated beside the values
In experiment [1] the target is Protein translocase subunit SecA (Escherichia coli (strain K12)) (UniProt P10408). In words: Assay to Identify E. coli SecA ATPase Inhibitors. In kind it is functional. As to conditions: 30 µM.
Chain of Protein translocase subunit SecA (Escherichia coli (strain K12)) (P10408 whole entry): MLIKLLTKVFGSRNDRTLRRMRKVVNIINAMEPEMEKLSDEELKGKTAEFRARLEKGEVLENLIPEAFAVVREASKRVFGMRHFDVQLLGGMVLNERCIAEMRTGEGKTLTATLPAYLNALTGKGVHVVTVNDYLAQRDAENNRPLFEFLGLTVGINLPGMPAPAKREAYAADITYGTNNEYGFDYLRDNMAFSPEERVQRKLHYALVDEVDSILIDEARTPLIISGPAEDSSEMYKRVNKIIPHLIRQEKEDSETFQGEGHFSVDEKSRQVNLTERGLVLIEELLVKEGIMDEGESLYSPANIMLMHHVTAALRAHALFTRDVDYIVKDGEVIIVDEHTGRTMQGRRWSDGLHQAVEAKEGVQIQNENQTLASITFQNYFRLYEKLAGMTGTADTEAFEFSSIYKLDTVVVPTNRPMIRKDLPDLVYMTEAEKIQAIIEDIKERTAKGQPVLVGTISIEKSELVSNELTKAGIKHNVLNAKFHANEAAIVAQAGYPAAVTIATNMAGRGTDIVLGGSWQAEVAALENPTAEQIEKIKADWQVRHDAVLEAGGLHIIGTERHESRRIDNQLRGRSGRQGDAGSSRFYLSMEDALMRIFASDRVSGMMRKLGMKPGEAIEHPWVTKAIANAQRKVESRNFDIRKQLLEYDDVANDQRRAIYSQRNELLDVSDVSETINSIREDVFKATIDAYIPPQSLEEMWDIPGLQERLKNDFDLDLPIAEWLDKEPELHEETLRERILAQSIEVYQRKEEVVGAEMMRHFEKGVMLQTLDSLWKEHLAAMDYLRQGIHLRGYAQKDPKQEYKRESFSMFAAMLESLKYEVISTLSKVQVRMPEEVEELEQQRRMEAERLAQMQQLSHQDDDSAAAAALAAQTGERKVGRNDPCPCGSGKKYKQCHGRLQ
In experiment [2] the target is T1, Ubiquitin-activating enzyme e1, putative (Leishmania donovani (strain BPK282A1)) (UniProt E9BSI1).
T1 sequence (whole entry): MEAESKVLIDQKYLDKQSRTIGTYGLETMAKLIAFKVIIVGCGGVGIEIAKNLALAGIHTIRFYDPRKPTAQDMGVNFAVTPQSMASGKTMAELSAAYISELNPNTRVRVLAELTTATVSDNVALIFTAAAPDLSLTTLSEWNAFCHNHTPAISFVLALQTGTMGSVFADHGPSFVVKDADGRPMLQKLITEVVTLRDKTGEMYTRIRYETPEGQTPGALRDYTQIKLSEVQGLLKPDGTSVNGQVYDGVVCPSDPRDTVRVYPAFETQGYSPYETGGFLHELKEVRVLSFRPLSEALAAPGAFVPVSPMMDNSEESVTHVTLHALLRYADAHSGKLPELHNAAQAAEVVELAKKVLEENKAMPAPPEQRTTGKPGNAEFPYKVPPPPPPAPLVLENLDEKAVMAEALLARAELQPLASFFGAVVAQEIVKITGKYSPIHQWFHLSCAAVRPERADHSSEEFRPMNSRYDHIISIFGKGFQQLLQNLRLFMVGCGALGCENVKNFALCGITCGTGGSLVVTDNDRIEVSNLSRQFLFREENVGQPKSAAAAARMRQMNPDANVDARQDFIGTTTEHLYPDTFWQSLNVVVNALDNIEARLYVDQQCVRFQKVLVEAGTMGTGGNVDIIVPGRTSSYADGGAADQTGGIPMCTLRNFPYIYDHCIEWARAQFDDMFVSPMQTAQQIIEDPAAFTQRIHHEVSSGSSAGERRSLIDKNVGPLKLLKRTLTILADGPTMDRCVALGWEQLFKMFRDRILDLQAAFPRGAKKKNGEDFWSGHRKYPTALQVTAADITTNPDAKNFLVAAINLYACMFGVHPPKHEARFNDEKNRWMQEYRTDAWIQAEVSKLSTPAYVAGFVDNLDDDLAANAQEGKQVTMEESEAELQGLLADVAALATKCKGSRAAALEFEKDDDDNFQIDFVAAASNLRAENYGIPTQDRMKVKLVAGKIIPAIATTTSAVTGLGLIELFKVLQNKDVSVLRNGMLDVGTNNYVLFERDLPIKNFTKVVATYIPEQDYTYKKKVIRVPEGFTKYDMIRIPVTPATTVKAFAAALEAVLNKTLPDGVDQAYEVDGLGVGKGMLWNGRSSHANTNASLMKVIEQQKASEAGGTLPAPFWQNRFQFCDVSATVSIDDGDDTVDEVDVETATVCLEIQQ
Briefly: Leishmania donovani Ubiquitin Activating Enzyme (LdE1). In kind it is functional. As to conditions: 30 µM.

Experiment [3] addresses AMP-activated protein kinase, AMPK (Homo sapiens) (UniProt P54646+O43741+P54619+Q9UGJ0+Q9Y478+Q13131+Q9UGI9). Briefly: AMP-dependent Kinase enzyme assay. An in vitro enzyme assay that detects ADP turnover that is directly proportional to AMPK activity. This uses naive AMPK that is activated during the assay with MK-8722. In kind it is functional. The note with it: 30 µM.

Experiment [4] deals with Sialic acid-binding Ig-like lectin 9 (Homo sapiens) (UniProt Q9Y336). In words: Hs-Siglec9 ALPHAscreen SOP 20170721. The note with it: 10 µM.
Chain of Sialic acid-binding Ig-like lectin 9 (Homo sapiens) (Q9Y336 whole entry): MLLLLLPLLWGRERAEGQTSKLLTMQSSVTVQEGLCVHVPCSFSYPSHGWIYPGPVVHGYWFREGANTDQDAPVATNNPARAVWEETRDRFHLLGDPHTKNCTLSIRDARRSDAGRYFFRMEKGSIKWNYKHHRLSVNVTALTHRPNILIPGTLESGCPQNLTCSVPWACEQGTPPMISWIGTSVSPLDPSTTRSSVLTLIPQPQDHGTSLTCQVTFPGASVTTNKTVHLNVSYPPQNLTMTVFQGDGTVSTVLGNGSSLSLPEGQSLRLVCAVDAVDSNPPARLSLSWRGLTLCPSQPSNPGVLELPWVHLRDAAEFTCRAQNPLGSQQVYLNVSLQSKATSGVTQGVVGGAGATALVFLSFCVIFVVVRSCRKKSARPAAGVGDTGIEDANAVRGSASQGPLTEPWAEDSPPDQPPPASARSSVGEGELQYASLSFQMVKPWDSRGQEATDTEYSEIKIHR
For the next experiment, the system named is Trypanosoma cruzi. Briefly: Trypanosoma cruzi phosphomannomutase and mannose-1-phosphate guanylyltransferase assay. In kind it is functional. The note with it: 10 µM.
Experiment [5] addresses T2, Arginase-2, mitochondrial (Homo sapiens) (UniProt P78540).
T2 sequence (whole entry): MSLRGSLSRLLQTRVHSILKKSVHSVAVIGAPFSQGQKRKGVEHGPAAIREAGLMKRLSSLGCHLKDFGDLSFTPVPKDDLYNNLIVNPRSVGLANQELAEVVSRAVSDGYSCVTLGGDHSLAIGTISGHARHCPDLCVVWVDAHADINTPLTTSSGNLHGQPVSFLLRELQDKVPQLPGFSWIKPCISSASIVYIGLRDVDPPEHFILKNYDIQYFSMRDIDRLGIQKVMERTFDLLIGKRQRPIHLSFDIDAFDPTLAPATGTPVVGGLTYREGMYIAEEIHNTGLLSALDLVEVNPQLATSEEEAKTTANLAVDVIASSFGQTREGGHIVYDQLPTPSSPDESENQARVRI
Briefly: in vitro enzyme assay to detect the production of urea directly proportional to the activity of Arginase II. Note: in the data most compounds retested in dose-response had high values. It counts as functional. The note with it: 33.3 µM.

For experiment [6], the target named is T3, Proteasome subunit beta (Trypanosoma cruzi) (UniProt O96673).
T3 sequence (whole entry): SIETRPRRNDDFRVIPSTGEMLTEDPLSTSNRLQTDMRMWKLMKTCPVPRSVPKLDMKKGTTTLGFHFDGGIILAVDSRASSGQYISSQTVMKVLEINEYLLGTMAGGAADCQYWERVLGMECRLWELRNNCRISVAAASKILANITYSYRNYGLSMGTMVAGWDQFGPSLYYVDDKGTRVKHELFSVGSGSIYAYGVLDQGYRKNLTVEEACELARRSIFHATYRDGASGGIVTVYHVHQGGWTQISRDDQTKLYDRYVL
In words: Trypanosoma cruzi proteasome chymotrypsin-like activity (TcProtChymo) assay. Note: in the data most compounds retested in dose-response had high values. It counts as functional. The note with it: 9.37 µM.

For a further experiment, the species on record is Homo sapiens. In words: To identify inhibition of the IFN signalling (Jak-Stat) pathway via expression of an eGFP reporter gene under the control of an IFN-stimulated response element (ISRE) containing MxA promoter. It counts as functional. As to conditions: 30 µM.
Experiment [7] concerns the target T4, Tyrosyl-tRNA synthetase, putative (Trypanosoma cruzi (strain CL Brener)) (UniProt Q4DSP6).
T4 sequence (whole entry): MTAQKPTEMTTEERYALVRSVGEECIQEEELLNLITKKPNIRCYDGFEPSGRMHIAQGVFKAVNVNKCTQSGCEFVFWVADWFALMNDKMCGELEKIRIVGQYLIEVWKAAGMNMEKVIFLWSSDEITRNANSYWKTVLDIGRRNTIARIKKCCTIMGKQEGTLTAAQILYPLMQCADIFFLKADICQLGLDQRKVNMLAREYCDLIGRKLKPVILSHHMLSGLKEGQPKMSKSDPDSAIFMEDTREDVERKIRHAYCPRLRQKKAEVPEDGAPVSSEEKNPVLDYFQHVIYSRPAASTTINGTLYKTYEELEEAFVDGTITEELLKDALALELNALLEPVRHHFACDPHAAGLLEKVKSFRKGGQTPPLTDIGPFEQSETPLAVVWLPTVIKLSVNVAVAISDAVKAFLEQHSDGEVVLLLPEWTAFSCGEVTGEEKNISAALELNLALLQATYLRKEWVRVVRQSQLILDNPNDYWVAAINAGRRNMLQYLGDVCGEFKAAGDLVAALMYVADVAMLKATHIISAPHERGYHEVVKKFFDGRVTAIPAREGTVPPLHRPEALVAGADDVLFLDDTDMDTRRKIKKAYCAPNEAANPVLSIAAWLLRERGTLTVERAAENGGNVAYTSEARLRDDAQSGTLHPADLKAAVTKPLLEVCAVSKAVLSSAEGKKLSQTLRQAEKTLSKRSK
Briefly: Trypanosoma cruzi tyrosyl tRNA synthetase (TcYRS) _High Tyrosine SOP. Note: in the data most compounds retested in dose-response had high values. In kind it is functional. The note with it: 30 µM.

Experiment [8] has as its target T4, Tyrosyl-tRNA synthetase, putative (Trypanosoma cruzi (strain CL Brener)). In words: Trypanosoma cruzi tyrosyl tRNA synthetase (TcYRS) SOP. It counts as functional. As to conditions: 30 µM.
The target in experiment [9] is Chromo domain-containing protein 1 (Saccharomyces cerevisiae (strain ATCC 204508 / S288c) (Baker's yeast)) (UniProt P32657). In words: ScCHD-1 Enzyme Inhibition Assay. Note: in the data most compounds retested in dose-response had high values. It counts as functional. The note with it: 30 µM.
Chain of Chromo domain-containing protein 1 (Saccharomyces cerevisiae (strain ATCC 204508 / S288c) (Baker's yeast)) (P32657 whole entry, the tested form may be a part): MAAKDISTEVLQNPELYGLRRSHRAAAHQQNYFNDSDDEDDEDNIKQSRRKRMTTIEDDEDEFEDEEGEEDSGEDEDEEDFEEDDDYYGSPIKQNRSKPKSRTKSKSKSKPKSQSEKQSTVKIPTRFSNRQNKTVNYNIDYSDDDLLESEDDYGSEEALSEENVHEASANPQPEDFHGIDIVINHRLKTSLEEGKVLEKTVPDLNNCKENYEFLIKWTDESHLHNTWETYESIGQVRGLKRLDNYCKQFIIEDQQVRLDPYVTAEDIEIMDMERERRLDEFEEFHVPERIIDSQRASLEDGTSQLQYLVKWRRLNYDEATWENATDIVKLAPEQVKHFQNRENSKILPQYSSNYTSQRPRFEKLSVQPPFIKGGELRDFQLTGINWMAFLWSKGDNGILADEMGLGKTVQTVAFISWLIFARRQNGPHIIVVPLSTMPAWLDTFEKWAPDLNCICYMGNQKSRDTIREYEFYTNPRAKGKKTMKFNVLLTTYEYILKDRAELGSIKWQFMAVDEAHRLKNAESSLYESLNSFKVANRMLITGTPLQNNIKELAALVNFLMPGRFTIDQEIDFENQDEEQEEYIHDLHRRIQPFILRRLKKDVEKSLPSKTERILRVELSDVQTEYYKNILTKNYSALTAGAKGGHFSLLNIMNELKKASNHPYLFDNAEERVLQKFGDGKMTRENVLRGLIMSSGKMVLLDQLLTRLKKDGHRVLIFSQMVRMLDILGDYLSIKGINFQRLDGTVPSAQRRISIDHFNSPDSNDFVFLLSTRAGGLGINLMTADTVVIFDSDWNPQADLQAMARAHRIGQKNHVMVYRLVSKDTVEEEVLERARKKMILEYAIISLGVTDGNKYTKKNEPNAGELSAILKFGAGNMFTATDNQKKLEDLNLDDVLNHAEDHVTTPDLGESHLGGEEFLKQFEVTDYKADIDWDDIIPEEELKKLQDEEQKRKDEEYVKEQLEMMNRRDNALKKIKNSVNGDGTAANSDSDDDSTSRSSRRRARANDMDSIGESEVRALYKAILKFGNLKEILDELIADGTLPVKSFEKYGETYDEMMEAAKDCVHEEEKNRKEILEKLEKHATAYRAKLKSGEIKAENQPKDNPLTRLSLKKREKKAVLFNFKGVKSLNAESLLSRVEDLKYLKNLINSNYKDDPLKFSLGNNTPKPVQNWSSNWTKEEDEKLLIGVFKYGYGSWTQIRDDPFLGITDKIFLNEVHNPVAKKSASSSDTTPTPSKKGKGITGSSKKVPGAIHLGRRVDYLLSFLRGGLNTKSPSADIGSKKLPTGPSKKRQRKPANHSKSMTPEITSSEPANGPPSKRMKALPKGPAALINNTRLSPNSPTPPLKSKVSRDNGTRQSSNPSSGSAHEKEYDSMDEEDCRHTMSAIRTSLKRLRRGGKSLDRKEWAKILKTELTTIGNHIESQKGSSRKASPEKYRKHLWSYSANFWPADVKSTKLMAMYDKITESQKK

As to `O=C(c1ccccc1OCC1CC1)N1CCCC(n2ccnc2)C1` (stereo not drawn), the Percent Effect in experiment [1] is 1.84%; in experiment [2], 1.27%; in experiment [3] it was 11.2%; in [4], -0.0308%; in the experiment with Trypanosoma cruzi, 3.18%; in experiment [5], 5.81%. For the same compound, the Percent Effect in [6] was 10.3%; in the experiment listed under Homo sapiens, -14%; in [7] it was 2.08%; in experiment [8], 7.59%; in experiment [9] it was -6.24%.

Consider `c1cnc(N2CCCC(NCc3cccc4c3OCCO4)C2)nc1` (stereo not drawn), for which the Percent Effect in experiment [1] was -0.886%; in [2] it was -5.41%; in [3], -2.02%; in experiment [4], -1.18%; with Trypanosoma cruzi, 3.87%; in experiment [5], -4.81%. Further, the Percent Effect in experiment [6] is 7.21%; in the experiment filed under Homo sapiens it was 10.1%; in experiment [7], 4.43%; in [8], 3.7%; in [9], -2.9%.

For `Cc1nc(C2CCCN(C(=O)c3cc(Cl)c[nH]3)C2)no1` (stereo not drawn), the Percent Effect was -5.67% in [1]; 12.7% in experiment [2]; -0.617% in experiment [3]; 10.9% in [4]; 3.87% in the experiment with Trypanosoma cruzi; -6.46% in experiment [5]. For the same compound, the Percent Effect in [6] was 1.88%; in the experiment filed under Homo sapiens, -5.6%; in [7], 5.42%; in experiment [8], 13.9%; in experiment [9], -7.78%.

As for `O=C(NC[C@@H]1CCCN1)c1cc(COc2cccc(C(F)(F)F)c2)[nH]n1`, the Percent Effect in experiment [1] was -1.63%; in [2] it was 9.72%; in experiment [3], -0.951%; in experiment [4] it was 10.3%; in the experiment on Trypanosoma cruzi, 2.62%; in experiment [5] it was 21.6%. Besides, the Percent Effect is 6.32% in experiment [6]; -13.9% in the experiment listed under Homo sapiens; 4.21% in [7]; 7.69% in [8]; -1.17% in experiment [9].

As to `CN(C)CCN1CCO[C@@H]2CN(C(=O)c3cccs3)CC[C@@H]2C1`, the Percent Effect in experiment [1] is -2.95%; in [2] it was 10.8%; in experiment [3], 3.88%; in [4], 2.08%; in the experiment on Trypanosoma cruzi, -1.27%; in [5], -1.59%. Also, the Percent Effect in experiment [6] was 20.3%; in the experiment listed under Homo sapiens it was 5.44%; in [7], 1.08%; in [8], 12.8%; in [9], -1.74%.

As for `Cc1ncsc1C(=O)N1CCCN(Cc2cscn2)CC1`, the Percent Effect in experiment [1] is -2.64%; in experiment [2], 5.2%; in [3], 1.53%; in experiment [4] it was 0.904%; in the experiment on Trypanosoma cruzi, 3.82%; in experiment [5], -1.9%. Further, the Percent Effect in experiment [6] was -3.8%; in the experiment listed under Homo sapiens, -3.73%; in experiment [7], 6.67%; in experiment [8] it was 9.41%; in experiment [9] it was -14.3%.

Consider `Cn1nccc1C1CCN(Cc2csc(-c3ncccn3)n2)CC1`, for which the Percent Effect in [1] is -3.65%; in [2], 24.3%; in experiment [3], -7.27%; in [4], 6.8%; in the experiment on Trypanosoma cruzi, 6.96%; in experiment [5], -0.554%. In addition, the Percent Effect in experiment [6] is 8.08%; in the experiment filed under Homo sapiens, 13.2%; in experiment [7], 11.9%; in experiment [8], 28.1%; in experiment [9] it was -7.46%.

Regarding `Cc1ccc(S(=O)(=O)Nc2ccc(=O)n(C)c2)cc1`, the Percent Effect in [1] is -2.01%; in experiment [2] it was 20.2%; in [3], -48.5%; in experiment [4] it was -4.13%; in the experiment on Trypanosoma cruzi, 2.55%; in experiment [5], 4.18%. In addition, the Percent Effect is 17.1% in experiment [6]; 36% in the experiment filed under Homo sapiens; 6.4% in experiment [7]; 13.9% in experiment [8]; -4.02% in experiment [9].
